Data from PubChem BioAssay.
Active and inactive are the calls of the source. Unless noted, no rule for the calls is given here.

Legend:
[1] = test system: Wnt5a (protein binding on small-molecule microarray); assay: small molecules binding Wnt5a protein – biophysical, small-molecule microarray, 635/667 nm fluorescence, primary screen (AID 1142); settings: 635 nm fluorescence, higher = more signal;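 also: fluorescence read at 667 nm with signal to noise per printed feature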
[2] = ATP-based viability of Huh7 replicon cells – cell-based, CellTiter-Glo luminescence, basal, 48 h, cytotoxicity control for HCV replication inhibitor project, primary screen (AID 1143); settings: higher = more signal, called active from +8 up or from −8 down;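 also: Huh7 hepatoma cells carrying a hepatitis C replication reporter with no stimulus; test concentration not given here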
[3] = Pseudomonas biofilm growth suppression – PAO1 strain, BacTiter-Glo luminescence, LB-PBS, primary screen (AID 1144); settings: P. aeruginosa PAO1 biofilm, 12 h, higher = more signal
[4] = basal CRE-LacZ reporter activity in PC12 – cell-based, unstimulated, primary screen (AID 1145); settings: no forskolin, luminescence, 4.5 h, higher = more signal, called active from +8 up or from −8 down
[5] = forskolin-driven CRE-LacZ activity in PC12 – cell-based, CRE-LacZ reporter, forskolin-stimulated, primary screen (AID 1146); settings: luminescence, 4.5 h, higher = more signal, called active from +8 up or from −8 down;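 also: PC12 cells with 6xCRE LacZ reporter stimulated by forskolin 10 µM; beta-galactosidase reporter signal reflecting CREB driven transcription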
[6] = molecular target: Streptavidin (Streptomyces avidinii) (UniProt P22629); assay: compounds binding control protein streptavidin – biophysical, small-molecule microarray, 635/667 nm fluorescence, artefact control for SMM compound annotation, primary screen (AID 1147); settings: higher = more signal;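 also: signal reflects streptavidin binding to arrayed compounds as a control protein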
Streptavidin (Streptomyces avidinii), sequence (P22629 whole entry, looked up): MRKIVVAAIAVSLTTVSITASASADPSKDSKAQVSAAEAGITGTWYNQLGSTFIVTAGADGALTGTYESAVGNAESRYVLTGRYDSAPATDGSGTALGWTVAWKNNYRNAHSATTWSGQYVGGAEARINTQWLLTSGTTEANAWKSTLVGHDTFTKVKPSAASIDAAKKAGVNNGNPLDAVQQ

[7] = probe aInhba binding on compound microarray – biochemical, small-molecule microarray, 635/667 nm fluorescence, primary screen (AID 1148); settings: higher = more signal;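 also: score merges 667nm spot fluorescence with signal-to-noise for antibody binding to printed compounds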
[8] = molecular target: Torsin-1A (Homo sapiens) (UniProt O14656); assay: TOR1A wild-type binding on microarray – cell lysate, small-molecule microarray, lysate, 635/667 nm, primary screen (AID 1149); settings: COS7 hTOR1A-WT lysate, 635 nm fluorescence, higher = more signal
Torsin-1A (Homo sapiens), sequence (O14656 whole entry, looked up): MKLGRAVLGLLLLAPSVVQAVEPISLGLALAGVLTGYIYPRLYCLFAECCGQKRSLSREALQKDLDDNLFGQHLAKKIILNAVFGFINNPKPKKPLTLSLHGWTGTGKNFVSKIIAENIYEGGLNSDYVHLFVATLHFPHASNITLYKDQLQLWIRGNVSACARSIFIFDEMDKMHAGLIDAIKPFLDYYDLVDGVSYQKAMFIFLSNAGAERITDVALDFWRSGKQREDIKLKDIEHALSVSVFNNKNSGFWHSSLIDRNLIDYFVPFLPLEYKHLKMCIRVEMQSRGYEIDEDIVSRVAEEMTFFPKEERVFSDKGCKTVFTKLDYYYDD

[9] = molecular target: Torsin-1A (Homo sapiens) (UniProt O14656); assay: torsin A mutant lysate binding on microarrays – cell lysate, small-molecule microarray, COS7 lysate, 635/667 nm fluorescence, primary screen (AID 1150); settings: COS7 hTOR1A mutant lysate, 635 nm fluorescence, higher = more signal;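 also: score pools 667 nm emission and signal to noise measuring lysate protein binding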
[10] = test system: Sonic hedgehog protein (Shh); assay: Sonic hedgehog microarray binding compounds – biochemical, small-molecule microarray, 635/667 nm fluorescence, primary screen (AID 1151); settings: 635 nm fluorescence, higher = more signal;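 also: Shh protein binding to compounds spotted on small-molecule microarray slides; score combines spot fluorescence intensity with signal-to-noise across triplicate slides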

Compound	composite z-score [1]	z-score [2]	z-score [3]	z-score [4]	z-score [5]	composite z-score [6]	composite z-score [7]	composite z-score [8]	composite z-score [9]	composite z-score [10]
CCc1cccc(NC(=O)O[C@H]2[C@H](OC(=O)Nc3ccccc3-c3ccccc3)[C@H](OC(=O)Nc3ccccc3-c3ccccc3)[C@@H](OC)O[C@@H]2CO)c1	0.947	-5.67 (inactive)	-1.82 (inactive)	-0.506 (inactive)	-0.238 (inactive)	0.284	0.0345	0.762	0.875	2.18
COC(=O)[C@@]1(Cc2ccccc2)[C@H]2c3cc(C(=O)N(C)C)n(CCF)c3C[C@H]2CN1C(=O)c1ccccc1	0.633	-0.717 (inactive)	-0.247 (inactive)	0.387 (inactive)	0.218 (inactive)	1.74	0.333	-0.0224	1.16	-0.187
CN1C(=O)C2C(C1=O)C1C=C(CCCO)C2C(C2CC2)N1C (stereo not given)	0.0748	-2.56 (inactive)	0.189 (inactive)	0.0295 (inactive)	-0.984 (inactive)	-0.45	0.0543	-0.427	-0.454	-0.685
C[N+](C)(C)CCCC[C@@H]1NC(=O)[C@H]2C[C@@H](C(=O)NCCCCCN)[C@@H](c3ccc(O)cc3)N2C1=O	0.801	-0.147 (inactive)	0.69 (inactive)	1.11 (inactive)	0.466 (inactive)	2.29	0.228	0.926	0.6	2.17
COc1ccc([Si](C)(C)[C@H]2[C@H](CC(=O)N(CCO)Cc3ccccc3)O[C@@]3(C(=O)N(Cc4cccc(N5CCCCC5=O)c4)c4ccccc43)[C@@H]2C)cc1	0.0763	-4.74 (inactive)	-0.937 (inactive)	3.13 (inactive)	-1.32 (inactive)	0.0037	-0.0719	0.444	0.793	2.13
CCCCCCc1nc(-c2ccc(OC)nc2)c(C)c2c1[Si](C(C)C)(C(C)C)OC2	-0.0701	-2.75 (inactive)	-1.13 (inactive)	0.106 (inactive)	-0.556 (inactive)	-0.2	0.0536	0.397	-0.57	0.417
COC(=O)[C@@]1(Cc2ccc(F)cc2)[C@H]2c3cc(C(=O)N4CCCC4)n(CCc4c[nH]c5cc(F)ccc45)c3C[C@H]2CN1C(=O)c1ccccc1	1.43	-2.66 (inactive)	0.449 (inactive)	0.197 (inactive)	0.654 (inactive)	1.12	0.0049	1.2	1.29	0.0034
COCCOC(=O)N1C(=O)[C@@]2(c3cc(C#CCC(C(=O)OC)C(=O)OC)ccc31)[C@H](C(=O)N1CCc3cc(OC)c(OC)cc3C1)[C@H]1C(=O)O[C@H](c3ccccc3)[C@H](c3ccccc3)N1[C@@H]2c1ccccc1OCCO	0.725	-3.46 (inactive)	-0.893 (inactive)	-1.14 (inactive)	0.149 (inactive)	0.593	-0.025	0.897	0.949	1.73
C=CCOC(=O)[C@@H]1[C@H]2C(=O)O[C@H](c3ccccc3)[C@H](c3ccccc3)N2[C@H](c2ccc(OCCOC(=O)[C@@H]3C[C@@H]4C(=O)N[C@@H](CC(C)C)C(=O)N4[C@@H]3c3ccc(O)cc3)cc2)[C@@]12C(=O)Nc1ccc(I)cc12	0.601	-0.259 (inactive)	-0.282 (inactive)	-0.655 (inactive)	-1.23 (inactive)	0.834	1.27	0.271	0.506	2.2
CCOC(=O)C[C@H]1[C@H](OC(=O)c2ccc(-c3ccccc3)cc2)[C@@H](NC(=O)c2ccc(-c3ccccc3)cc2)c2cc(OCCCO)ccc2N1C(=O)c1ccccc1	0.131	-0.212 (inactive)	-0.00979 (inactive)	-0.724 (inactive)	0.659 (inactive)	0.763	0.108	0.134	0.987	0.921
COc1ccc(CCNC(=O)[C@@H]2c3ccccc3C(=O)N(C(C)C)[C@H]2c2ccc(CO)cc2)cc1	-0.234	0.172 (inactive)	0.948 (inactive)	0.351 (inactive)	-0.859 (inactive)	-0.896	-0.253	0.123	0.0739	-0.937
CCOC(=O)C1=CC[C@@H](c2ccccc2)N(S(=O)(=O)c2ccc(C)cc2)[C@@H]1C#N	0.0432	-2.54 (inactive)	-0.232 (inactive)	-0.266 (inactive)	40.6 (active)	0.814	-0.128	0.0512	0.291	-0.0766
COc1ccc([Si](C)(C)[C@@H]2[C@@H](CC(=O)N3Cc4ccccc4C[C@H]3CO)O[C@]3(C(=O)N(Cc4ccc(I)cc4)c4ccccc43)[C@H]2C)cc1	0.206	-6.3 (inactive)	0.199 (inactive)	-0.477 (inactive)	0.0658 (inactive)	0.143	-0.101	0.211	0.204	1.94
O=C(NCCN1CCOCC1)[C@@H]1c2ccccc2C(=O)N(CC23CC4CC(CC(C4)C2)C3)[C@H]1c1ccc(CO)cc1	0.617	-2.69 (inactive)	-0.634 (inactive)	0.441 (inactive)	-0.0639 (inactive)	1.12	0.0542	0.51	1.47	0.506
C=CCN1C(=O)[C@]2(O[C@H](CCO)[C@@H]([Si](C)(C)c3ccc(OC)cc3)[C@@H]2C)c2cc(N3C(=O)c4ccccc4Oc4ccccc43)ccc21	0.169	-7.94 (inactive)	-0.323 (inactive)	22.6 (active)	-3.24 (inactive)	0.763	-0.045	0.493	0.418	0.804
CN(C)C(=O)[C@]1(CCS(=O)(=O)c2ccccc2)N=C(c2ccc(OCCCO)cc2)O[C@@H]1c1ccccc1CN=[N+]=[N-]	0.485	-0.915 (inactive)	-0.813 (inactive)	0.0686 (inactive)	0.236 (inactive)	1.54	-0.0332	0.408	0.927	-0.405
C=CCN1C(=O)[C@@]2(O[C@@H](CCO)[C@H]([Si](C)(C)c3ccc(OC)cc3)[C@H]2C)c2cc(N3CCCCC3=O)ccc21	0.282	-5.3 (inactive)	-0.0131 (inactive)	13.6 (active)	-0.639 (inactive)	0.732	0.0471	0.683	0.417	1.6
C=CCNC(=O)[C@@H]1[C@H]2C(=O)O[C@H](c3ccccc3)[C@H](c3ccccc3)N2[C@H](c2ccc(OCCO)cc2)[C@@]12C(=O)N(C(=O)OCCOC)c1ccccc12	0.538	-1.32 (inactive)	-0.328 (inactive)	0.712 (inactive)	-0.477 (inactive)	-0.154	0.138	0.72	0.281	0.957
CCCCN1CC=CC23O[C@@H]4/C=C\CCC(C)OC(=O)C4[C@H]2C(=O)N(CCO)[C@@H]3C1=O (stereo not given in full)	-0.122	-1.08 (inactive)	-1.31 (inactive)	-0.627 (inactive)	-0.0432 (inactive)	-1.52	-0.0494	2.84	2.94	-0.0956
[N-]=[N+]=NCc1ccccc1[C@H]1OC(c2ccc(OCCCO)cc2)=N[C@@]1(Cc1ccccc1N=[N+]=[N-])C(=O)N1CCOCC1	0.135	-3.35 (inactive)	-0.149 (inactive)	2.61 (inactive)	-0.529 (inactive)	1.24	0.222	0.249	0.488	-1.15
CCCNC(=O)[C@@]1(Sc2ccc(C)cc2)CC(=O)N(Cc2cc(C(F)(F)F)cc(C(F)(F)F)c2)[C@@H]1c1ccc(CO)cc1	-0.139	-4.41 (inactive)	0.503 (inactive)	-0.554 (inactive)	0.448 (inactive)	-1.08	-0.0963	-0.11	-0.155	-0.0508
COc1ccc(C(=O)Nc2cccc(CN3C(=O)[C@]4(O[C@H](CC(=O)N(CCO)Cc5ccccc5)[C@@H]([Si](C)(C)c5ccc(OC)cc5)[C@@H]4C)c4ccccc43)c2)cc1	0.997	-4.13 (inactive)	0.172 (inactive)	1.72 (inactive)	-1.33 (inactive)	0.127	-0.0131	0.0401	0.395	1.48
CC(C)N1C(=O)[C@@]2(Cc3ccccc31)c1ccccc1C(=O)N(Cc1ccccc1C(F)(F)F)[C@H]2c1ccc(CO)cc1	0.15	-0.222 (inactive)	-0.121 (inactive)	0.155 (inactive)	0.176 (inactive)	-0.0569	0.46	-0.375	-0.139	0.376
C=CCNC(=O)[C@@H]1[C@H]2C(=O)O[C@H](c3ccccc3)[C@H](c3ccccc3)N2[C@H](c2ccc(OCCO)cc2)[C@@]12C(=O)Nc1ccc(C#CCNC(N)=O)cc12	0.0977	0.414 (inactive)	0.0575 (inactive)	0.155 (inactive)	0.0297 (inactive)	0.987	-0.0195	0.564	0.19	0
O=C1NC(=O)C2C1C=CC(C(O)C(c1ccccc1)c1ccccc1)N2Nc1ccccn1 (stereo not given)	0.367	0.604 (inactive)	-0.725 (inactive)	-0.898 (inactive)	-0.804 (inactive)	-0.0787	0.096	0.675	1.06	0.676
C=CCNC(=O)[C@@H]1[C@H]2C(=O)O[C@H](c3ccccc3)[C@H](c3ccccc3)N2[C@H](c2ccc(O)cc2)[C@@]12C(=O)N(C(=O)OCCOC)c1ccc(C#CCC(C(=O)OC)C(=O)OC)cc12	0.259	-3.02 (inactive)	0.132 (inactive)	-0.438 (inactive)	0.416 (inactive)	0.0198	0.0074	0.586	1.3	1.37
O=C1N(Cc2ccccc2)Cc2ccccc2C[C@@]12COC(c1ccc(OCCCO)cc1)=N2	0.165	-5.94 (inactive)	1.31 (inactive)	1.45 (inactive)	-2.33 (inactive)	-0.0644	0.108	0.356	0.695	0.0301
CC(C)c1ccc(NN2C(C(O)c3ccccc3)C=CC3C(=O)N(c4ccccc4)C(=O)C32)cc1 (stereo not given)	0.297	-0.0828 (inactive)	-0.89 (inactive)	0.433 (inactive)	-0.0336 (inactive)	0.576	0.271	-0.388	0.514	-0.983
